F508del corr = correctors of CFTR F508del function in bronchial epithelial cells; CFBE cells, YFP halide quenching; stimulated with forskolin plus potentiator P3; % fluorescence drop versus neutral controls; activity (quench increase), % at 7.58 µM; 0.36% of 350,000 active; AID 720511;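 active = mean added fluorescence quench of at least 8% versus neutral control, with both replicates also reaching 8%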;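 note: cells transiently co-express mutant CFTR-F508del with the halide-sensitive YFP; corrector assay measuring rescue of mutant channel to the surface after 24 h compound exposure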
PglD DTNB = blocks C. jejuni PglD acetyltransferase activity | purified PglD enzyme, DTNB colorimetric CoA detection | inhibition, % at 12.5 µM | 0.098% of 360,000 active; in the data active = inhibition above about 16%, passing the limit was not always enough
HIV Env fusion = blocks HIV Env-driven cell-cell fusion; inhibition, % at 12.3 µM; 1.1% of 360,000 active; HeLa-JRFL Env/CEM21 cell fusion, luciferase; AID 651610;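 active = mean replicate inhibition score of at least 50 and every replicate individually at or above 50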;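 note: 0% = plate neutral controls and 100% = maraviroc near 300 nM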
NSD2 HMT inh = inhibitors of human histone methyltransferase NSD2; O96028; NSD2 peptide methylation, AlphaScreen, 120 min; inhibition, % at 12.5 µM; 0.54% of 310,000 active; in the data active = inhibition above about 50%
CASP6 VEID inh = blocks human caspase-6 cleavage activity; P55212; purified caspase-6, Z-VEID-R110 cleavage fluorescence; inhibition, % at 12.5 µM; 0.53% of 350,000 active;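 active = mean inhibition across replicates at least about 35%, with every replicate also reaching that limit, limit read from the data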;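 note: 0% = median of neutral control wells and 100% = no fluorescence left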
Target sequence (P55212 24-179 limits assumed): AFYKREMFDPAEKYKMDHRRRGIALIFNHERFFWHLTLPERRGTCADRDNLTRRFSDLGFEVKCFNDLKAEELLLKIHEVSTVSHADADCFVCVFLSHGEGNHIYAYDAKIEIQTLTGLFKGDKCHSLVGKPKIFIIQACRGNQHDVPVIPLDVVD
Target sequence (P55212 194-293 limits assumed): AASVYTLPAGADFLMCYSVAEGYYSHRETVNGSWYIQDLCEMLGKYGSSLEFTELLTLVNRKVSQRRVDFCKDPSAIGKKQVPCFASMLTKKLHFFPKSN
ALR H2O2 inh = blocks human ALR sulfhydryl oxidase activity. AID 485317. purified ALR, DTT oxidation, H2O2 HRP-luminol luminescence. inhibition, % (test concentration not listed). P55789. 3.8% of 290,000 active;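 active = mean replicate inhibition above about 79%, with every replicate also reaching it, limit read from the data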
Target sequence (P55789 whole entry, looked up): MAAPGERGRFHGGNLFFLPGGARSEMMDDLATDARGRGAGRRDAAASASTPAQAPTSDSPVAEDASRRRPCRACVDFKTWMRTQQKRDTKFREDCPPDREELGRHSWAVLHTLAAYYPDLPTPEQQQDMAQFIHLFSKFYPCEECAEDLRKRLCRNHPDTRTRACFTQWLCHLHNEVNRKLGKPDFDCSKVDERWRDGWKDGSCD
* marks the source's active call; other numbers are inactive results; [ ] = dose if it differs, or a comment. This is a sample that favours compounds with a hit; in the whole collection about 4.1% have one here.

What do the screens show for `COc1ccc(S(=O)(=O)Nc2ccc3c(c2)CC(=O)N([C@@H](C)CO)C[C@@H](C)[C@H](CN(C)Cc2ccc(C(F)(F)F)cc2)O3)cc1`?
F508del corr: 7; PglD DTNB: 0; HIV Env fusion: 73*[16.7 µM]; CASP6 VEID inh: 1

Results for O=C(CSc1ccccc1C(=O)O)c1ccc(Cl)cc1 ?
F508del corr: 0; PglD DTNB: -1; HIV Env fusion: -8; NSD2 HMT inh: -4; CASP6 VEID inh: 4; ALR H2O2 inh: 13

How did CCC1=NN(C(=O)c2ccc(Br)cc2)C(O)(c2ccccc2)C1 (stereo not given) do in these assays?
HIV Env fusion: -6; NSD2 HMT inh: 9; CASP6 VEID inh: -1; ALR H2O2 inh: 27

How did COc1ccc(C(=S)Nc2ccc(N(C)C)cc2)cc1 do in these assays?
PglD DTNB: 3; HIV Env fusion: -180; NSD2 HMT inh: 4; ALR H2O2 inh: 99*

How did CCCCNC(=O)CCC(=O)NNc1nc2ccccc2c2nc(C)nn12 do in these assays?
NSD2 HMT inh: 4; ALR H2O2 inh: -3

What do the screens show for `CC1=NN(c2ccccc2)C(=O)/C1=C/c1ccc(-c2ccc(C)c(C(=O)O)c2)o1`?
F508del corr: -1; HIV Env fusion: -8; NSD2 HMT inh: 17; CASP6 VEID inh: 4; ALR H2O2 inh: 41

How did COC(=O)c1cccc(C(=O)N2CCCC(C(=O)c3cccc(OC(C)C)c3)C2)c1 (stereo not given) do in these assays?
F508del corr: 1; PglD DTNB: -1; HIV Env fusion: 8; NSD2 HMT inh: 28; CASP6 VEID inh: 39*; ALR H2O2 inh: 1

Results for COCCN(C(=O)COC(=O)Cc1cccc2ccccc12)c1c(N)n(Cc2ccccc2)c(=O)[nH]c1=O ?
F508del corr: 1; PglD DTNB: 2; NSD2 HMT inh: -1; CASP6 VEID inh: 3; ALR H2O2 inh: 8

What do the screens show for `O=c1cc(-c2ccc(O)c(O)c2)oc2cc(O)c(C3OC(CO)C(O)C(O)C3O)c(O)c12` (stereo not given)?
F508del corr: 2; PglD DTNB: -10; CASP6 VEID inh: 7; ALR H2O2 inh: 99*

Results for COc1ccc2c3c(n(C)c2c1)[C@H](CO)N(C(=O)C1CC1)CC31CCN(C(=O)c2ccncc2)CC1 ?
F508del corr: -1; CASP6 VEID inh: -3

Results for COC(=O)c1cccc(NC(=O)CSc2nc3cccnc3n2C)c1 ?
PglD DTNB: 2; NSD2 HMT inh: -1; ALR H2O2 inh: 98*

What do the screens show for `CCOC(=O)c1cc2c(=O)n3ccccc3nc2n(Cc2ccco2)c1=NC(=O)c1ccccc1OCC`?
HIV Env fusion: 8; NSD2 HMT inh: 7; CASP6 VEID inh: 3; ALR H2O2 inh: 90*

Results for O=C(Cc1coc2cc(O)ccc12)NNC(=O)c1ccc(Br)s1 ?
F508del corr: -4; PglD DTNB: -3; HIV Env fusion: 6; NSD2 HMT inh: 1; CASP6 VEID inh: 13; ALR H2O2 inh: 99*

Results for CCC/C=C(\CCC)C(NS(=O)(=O)c1cccc2cccnc12)c1ccc(C(=O)OC)cc1 (stereo not given) ?
F508del corr: 1; HIV Env fusion: 90*; CASP6 VEID inh: -1; ALR H2O2 inh: 0

How did CC(C)CC#Cc1cnc2c(c1)C(=O)N([C@H](C)CO)C[C@@H](C)[C@H](CN(C)C(=O)CN1CCOCC1)O2 do in these assays?
F508del corr: -2; PglD DTNB: 16; HIV Env fusion: 0[16.7 µM]; CASP6 VEID inh: -1

What do the screens show for `C[C@@H]1CN([C@@H](C)CO)C(=O)c2cc(C#CCN(C)C)cnc2O[C@@H]1CN(C)Cc1ccccc1`?
F508del corr: 0; PglD DTNB: 3; HIV Env fusion: -9[16.7 µM]; CASP6 VEID inh: 2

How did CO[C@H]1CN(C)C(=O)c2cc(NC(=O)C3CC3)ccc2OC[C@@H](C)N(CCc2ccccc2)C[C@@H]1C do in these assays?
F508del corr: -3; PglD DTNB: 1; HIV Env fusion: 8[16.7 µM]

Results for CCc1cnc(N2[C@H](C#N)[C@@H](c3ccc(C#Cc4ccccc4F)cc3)[C@@H]2CO)s1 ?
F508del corr: 0; PglD DTNB: -1; HIV Env fusion: 7[16.7 µM]; CASP6 VEID inh: 3

What do the screens show for `C[C@@H]1CN([C@@H](C)CO)C(=O)Cc2cc(N(C)C)ccc2O[C@@H]1CN(C)Cc1ccc(Cl)c(Cl)c1`?
F508del corr: 8; PglD DTNB: 0; HIV Env fusion: 6[16.7 µM]; CASP6 VEID inh: 2

Results for COc1ccc2c3c([nH]c2c1)[C@H](CO)N(CC1CC1)CC31CN(C(=O)c2ccccc2)C1 ?
F508del corr: 2

What do the screens show for `O=C(Nc1cccc(F)c1)N1CC(=O)N2[C@H](CO)[C@H](c3ccc(-c4ccccc4)cc3)[C@H]2C1`?
F508del corr: -1; CASP6 VEID inh: 1

Results for C/C(=N\Nc1ccccn1)c1ccc(C(C)C)cc1 ?
F508del corr: 0; PglD DTNB: -3; HIV Env fusion: -11; NSD2 HMT inh: 4; CASP6 VEID inh: 0; ALR H2O2 inh: -3

Results for Cc1ccccc1CCN(C(=O)c1csnn1)C(C(=O)NC1CCCC1)c1ccncc1 (stereo not given) ?
F508del corr: 4; PglD DTNB: 1; HIV Env fusion: 79*; CASP6 VEID inh: 8; ALR H2O2 inh: 5

Results for C[C@H](CO)N1C[C@H](C)[C@@H](CN(C)C(=O)Nc2cccc3ccccc23)Oc2c(NC(=O)C3CCOCC3)cccc2C1=O ?
F508del corr: 0; PglD DTNB: -9; HIV Env fusion: 6[16.7 µM]; CASP6 VEID inh: 52*

How did C[C@@H]1CN([C@@H](C)CO)C(=O)Cc2cc(NS(=O)(=O)c3cccs3)ccc2O[C@H]1CN(C)Cc1ccc(Cl)c(Cl)c1 do in these assays?
F508del corr: -1; PglD DTNB: 0; HIV Env fusion: 61*[16.7 µM]; CASP6 VEID inh: -2

How did COc1cc(OC)c(NC(=O)c2c(-c3ccccc3)noc2C)cc1Cl do in these assays?
PglD DTNB: -2; HIV Env fusion: -8; NSD2 HMT inh: 1

Results for C[C@H](CO)N1C[C@H](C)[C@H](CN(C)S(=O)(=O)c2ccc(F)cc2)Oc2ncc(C#CC(C)(C)O)cc2C1=O ?
F508del corr: 4; PglD DTNB: 1; HIV Env fusion: 5[16.7 µM]; CASP6 VEID inh: -1

How did COc1cc(C[C@@H](C)[C@@H](C)Cc2ccc(O)c(OC)c2)ccc1O do in these assays?
F508del corr: 4; PglD DTNB: 0; HIV Env fusion: 24; CASP6 VEID inh: 0; ALR H2O2 inh: 50

Results for Cc1ccc(C(=O)NCC(=O)OC(C)C(=O)Nc2ccc(N3CCOCC3)cc2)s1 (stereo not given) ?
F508del corr: 0; PglD DTNB: 1; HIV Env fusion: -7; NSD2 HMT inh: 0; CASP6 VEID inh: -2; ALR H2O2 inh: 93*

What do the screens show for `O=C(N[C@H]1CC[C@@H](CCn2cc(-c3ccccn3)nn2)O[C@H]1CO)c1cccnc1`?
F508del corr: 1; PglD DTNB: 7; HIV Env fusion: 6[16.7 µM]; CASP6 VEID inh: 0

Bioassay records as filed in PubChem BioAssay.
